Assay outcomes: PubChem BioAssay, National Center for Advancing Translational Sciences (NCATS)
D1 potentiator: Potentiators of Human D1 Dopamine Receptor: qHTS. HEK293 TREx D1 cells, calcium flux, dopamine EC20 potentiation. potentiation, % at 10 µM. 360,000 compounds, 0.036% hits; in the data active means potentiation above about 30%; further: 0% is about no effect
Target sequence (P21728 whole entry, looked up): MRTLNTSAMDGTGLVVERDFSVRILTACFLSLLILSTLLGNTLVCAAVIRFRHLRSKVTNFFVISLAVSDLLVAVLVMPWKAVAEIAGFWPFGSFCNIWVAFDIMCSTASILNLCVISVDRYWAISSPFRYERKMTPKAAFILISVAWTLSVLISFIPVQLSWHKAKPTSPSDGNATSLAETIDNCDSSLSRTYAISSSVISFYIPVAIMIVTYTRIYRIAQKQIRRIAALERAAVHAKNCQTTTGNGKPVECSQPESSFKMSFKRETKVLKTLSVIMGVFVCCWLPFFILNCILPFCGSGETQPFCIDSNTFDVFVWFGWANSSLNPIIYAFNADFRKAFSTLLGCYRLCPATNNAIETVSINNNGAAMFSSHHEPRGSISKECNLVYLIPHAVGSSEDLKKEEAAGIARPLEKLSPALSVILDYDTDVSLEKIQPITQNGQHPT
D1 antagonist: Antagonist of Human D 1 Dopamine Receptor: qHTS. activity change, negative = inhibition, % at 10 µM. AID 504652, 2011. 360,000 compounds, 3.2% hits. D(1A) dopamine receptor (Homo sapiens), P21728. HEK293 TREx D1 cells, calcium flux, dopamine EC80; stronger effect = lower value; in the data active means activity change below about -30%; further: on the % scale 0 is the no-effect control and ±100 the full control effect
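Tetracycline-induced HEK293 Trex D1 cells, force-coupled to calcium, dye-loaded; compounds added and read 180 s, then EC80 dopamine added and calcium flux tracked kinetically another 180 s.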
TRHR enhancer: qHTS for Small Molecule Agonists and Allosteric Enhancers of Human TRH Receptor: Primary Screen for Enhancers; Thyrotropin-releasing hormone receptor (Homo sapiens), P34981; TRHR cells, fluo-8 calcium fluorescence, EC20 TRH enhancement; enhancement, % at 2 µM; 360,000 compounds, 0.66% hits; in the data active means enhancement above about 30%; further: 0% is about no effect
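Enhancer read-out: after compound pinning and an initial kinetic agonist-mode read, an EC20 of TRH (10 nM final) was injected and fluo-8 calcium signal (Ex 480/Em 530) followed at 1 s/cycle for 100 cycles in TRHR-expressing cells.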
D1 agonist: Allosteric Agonists of the Human D1 Dopamine Receptor: qHTS | activation, % at 2 µM | HEK293 T-REx D1 cells, calcium flux, agonist mode | AID 504660, 2011 | 360,000 compounds, 1% hits; further: 0% is about no effect
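Agonism was scored from calcium flux recorded over 180 s (1 read/s) after pintool compound addition, following a 10-cycle baseline. Cells were inducible force-coupled HEK293 TREx D1, plated overnight at 30 C and loaded with no-wash calcium dye.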
TRHR ag: qHTS for Small Molecule Agonists and Allosteric Enhancers of Human TRH Receptor: Primary Screen for Agonists; activation, % at 2 µM; Thyrotropin-releasing hormone receptor (Homo sapiens), P34981; AID 493084, 2011; 360,000 compounds, 0.18% hits; TRHR cells, calcium flux fluo-8, FDSS agonist mode; further: 0% is about no effect
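Steps: seed TRHR cells overnight; add fluo-8 no-wash Ca dye, RT 30 min–1.5 h; record 10 s baseline; pin-transfer compounds; monitor fluorescence 1 cycle/s for the agonist window. Calcium increases flag candidate agonists.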
An asterisk follows results filed as active; ! = a repeat was not active. A selection: hits, their analogues and other compounds. The true share with any hit is near 4.7%. Unless noted, no stated cut-off is given here; in the data, active means activation above about 30%; inactive means the rest.

Screening Cc1nc(NC(=O)C2CC2)sc1C(=O)Nc1ccc(Br)cc1 returned D1 potentiator 3, D1 antagonist -1, TRHR enhancer -9, D1 agonist -1 and TRHR ag 0.
For Cc1ccc2c(c1)c1c3n2CCN(C(=O)c2ccc(C(F)(F)F)cc2)C3CCC1 (stereo not given) the results were D1 potentiator -4, D1 antagonist -6, TRHR enhancer -6, D1 agonist 1 and TRHR ag 0.
CSc1cccc(NC(=O)C2CCN(S(=O)(=O)c3ccc4c(c3)CCCN4C(=O)C3CCC3)CC2)c1 was read as D1 potentiator -4, D1 antagonist -48*, TRHR enhancer -5, D1 agonist 3 and TRHR ag 0.
For C=CCOc1ccccc1CN1CCC(Oc2cc(C(=O)NC3CC3)ccc2OC)CC1 the results were D1 potentiator -9, D1 antagonist -74*, TRHR enhancer -4, D1 agonist 1 and TRHR ag 0.
`O=C(Nc1ccccc1N1CCOCC1)c1ccc(N2CCCC2=O)cc1` gave D1 potentiator -6, D1 antagonist -6, TRHR enhancer 4, D1 agonist 0 and TRHR ag 1.
COc1ccc(S(=O)(=O)Nc2cc(-c3cn4ccc(C)cc4n3)ccc2C)cc1OC was read as D1 potentiator 4, D1 antagonist 2, TRHR enhancer 2, D1 agonist 3 and TRHR ag -3.
CC(=O)c1ccc(NC(=O)Nc2ccc(Cl)cc2)cc1 was read as D1 potentiator -5, D1 antagonist -35*, TRHR enhancer -4, D1 agonist 30 and TRHR ag -1.
Screening COC(=O)c1cn(NC(=O)/C=C/c2cccc(OC)c2OC)c(=O)c2ccccc12 returned D1 potentiator -7, D1 antagonist 1, TRHR enhancer -2, D1 agonist 1 and TRHR ag 0.
COc1ccc(CCC(=O)Nc2ccc(S(=O)(=O)N3CCCC3)cc2)cc1OC was read as D1 potentiator 1, D1 antagonist 27, TRHR enhancer 4, D1 agonist 1 and TRHR ag 0.
For CCN1CCN(CCCOc2ccc(Cl)cc2Br)CC1 the results were D1 potentiator -8, D1 antagonist -22, TRHR enhancer -4, D1 agonist 59* and TRHR ag -1.
O=C(NCCN1CCOCC1)Nc1ccc(Cl)cc1Cl was read as D1 potentiator 2, D1 antagonist -45*, TRHR enhancer 2, D1 agonist 1 and TRHR ag 0.
Screening Cc1c(C)n(Cc2ccccc2)c2ccc(C(=O)OCCN(C)C)cc12 returned D1 potentiator -4, D1 antagonist -25, TRHR enhancer 6, D1 agonist 57* and TRHR ag 23.
Screening Cc1ccc(C(=O)NCc2ccco2)cc1[N+](=O)[O-] returned D1 potentiator -3, D1 antagonist -37*, TRHR enhancer 2, D1 agonist 0 and TRHR ag 0.
`COc1ccc(S(=O)(=O)N(C)CC(=O)N2CCOCC2)cc1` gave D1 potentiator -3, D1 antagonist -12, TRHR enhancer 6, D1 agonist 0 and TRHR ag 1.
Screening Cc1cc(C)n(-c2ccc(C(=O)Nc3cccc(S(=O)(=O)N(C)C)c3)cc2)n1 returned D1 potentiator -6, D1 antagonist -15, TRHR enhancer 1, D1 agonist 6 and TRHR ag 0.
`CCOC(=O)c1nn(-c2ccc(C)cc2)c(=O)c2c(N)scc12` gave D1 potentiator 6, D1 antagonist -12, TRHR enhancer 3, D1 agonist 0 and TRHR ag 0.
Cc1ccc(O)c(C(=O)c2cc(C#N)c(=O)n(-c3nccs3)c2)c1 was read as D1 potentiator 4, D1 antagonist -1, TRHR enhancer 9, D1 agonist 331* and TRHR ag 0.
For CCCC(C(=O)NC1CCCC1)N(Cc1cccs1)C(=O)c1snc(C(N)=O)c1N (stereo not given) the results were D1 potentiator -5, D1 antagonist -36*, TRHR enhancer 7, D1 agonist 2 and TRHR ag 0.
For COc1ccc(OCC(O)CNC(=O)Nc2ccc(C(C)(C)C)cc2)cc1 (stereo not given) the results were D1 potentiator -11, D1 antagonist 2, TRHR enhancer -2, D1 agonist 1 and TRHR ag -1.
COc1ccc(CNC(=O)CCC2N=C3c4ccccc4N=C(SCc4ccccc4F)N3C2=O)cc1 (stereo not given) was read as D1 potentiator 2, D1 antagonist -6, TRHR enhancer -2, D1 agonist 1 and TRHR ag -1.
COc1ccccc1NC(=S)NC(=O)Cc1ccc(Cl)cc1 was read as D1 potentiator -6, D1 antagonist -43*, TRHR enhancer -21, D1 agonist 57* and TRHR ag 5.
For COc1cccc(NC(=O)N(Cc2c[nH]c3ccccc23)C2CCCCCC2)c1 the results were D1 potentiator 1, D1 antagonist 15, TRHR enhancer 13, D1 agonist 3 and TRHR ag 0.
For O=C(c1cccc(F)c1)N1CCC(c2c[nH]c3ccccc23)(c2c[nH]c3ccccc23)CC1 the results were D1 potentiator 0, D1 antagonist 6, TRHR enhancer -6, D1 agonist 2 and TRHR ag 0.
CC(C)C(NC(=O)c1ccc2c(c1)OCO2)C(=O)N/N=C/c1cccs1 (stereo not given) was read as D1 potentiator -8, D1 antagonist -27, TRHR enhancer -6, D1 agonist 0 and TRHR ag 0.
For Cc1ccc(NC(=O)C2CCN(S(=O)(=O)c3ccc4c(c3)NC(=O)C(C)S4)CC2)cc1C (stereo not given) the results were D1 potentiator 7, D1 antagonist -27, TRHR enhancer -3, D1 agonist 7 and TRHR ag 0.
Screening Cc1cc(-n2c(SCC(=O)NCc3cccs3)nc3n[nH]c(C)c3c2=N)ccc1Cl returned D1 potentiator -15, D1 antagonist -42*, TRHR enhancer 3, D1 agonist 3 and TRHR ag 0.
`O=C(O)c1ccc(CS(=O)c2cccc(C(F)(F)F)c2)o1` (stereo not given) gave D1 potentiator -1, D1 antagonist -32*, TRHR enhancer 3, D1 agonist 9 and TRHR ag 0.
For CS(=O)(=O)N1CCC(C(=O)Nc2cc(Cl)c(Cl)cc2Cl)CC1 the results were D1 potentiator 1, D1 antagonist -34*, TRHR enhancer -12, D1 agonist 6 and TRHR ag 0.
